Among all 52,000 compounds or so, about 1,700 (3.3%) were called active. The list comes from a sample in which actives are over-represented; it also holds similar structures and randomly drawn compounds. A number with no mark means an inactive call. No stated cut-off is given here; in the data, active means survival mostly below about 52% (no sharp cut-off); inactive means mostly above about 56%.
What follows are compounds tested on Wild type (assay: S. aureus survival, RN4220 and DeltatarO strains – OD600, teichoic acid synthesis inhibitors, primary screen (AID 463173)). Settings: S. aureus RN4220 wild type/DeltatarO growth, OD600, 18 h, hits give low values, screened at 18.75 µg/mL (by protocol).

SMILES	survival
CC1(C)CC(=O)c2cc(C(=O)Nc3ccc(Br)cc3)c(=O)n(-c3ccc(Cl)cc3)c2C1	74%
O=C(NCC(c1ccco1)S(=O)(=O)c1cccs1)c1ccc(F)c(F)c1 (stereo unspecified)	78%
CCOc1cc(C(Nc2cc(C)ccn2)c2ccc3cccnc3c2O)ccc1OC (stereo unspecified)	145%
CC1CCc2c(sc3nnn(Cc4ccccc4Cl)c(=O)c23)C1 (stereo unspecified)	16%
CCOc1ccccc1-c1nc(-c2ccc(-c3ccccc3)nc2OCC)no1	-1% (active)
CN1CCN(C(CNC(=O)c2ccc(F)cc2)c2ccc3c(c2)OCO3)CC1 (stereo unspecified)	70%
COc1ccc(NC(=O)c2c(NC(=O)c3ccncc3)sc3c2CCC(C(C)(C)C)C3)cc1 (stereo unspecified)	47%
Cc1ccc(C(=O)c2oc3ccccc3c2NC(=O)Cc2ccccc2)cc1	53%
Cc1ccc(CNC(=O)CSCc2nc(-c3ccc(Cl)cc3)oc2C)cc1	88%
CCc1ccc(Sc2cc(C(=O)NCCCN3CCC(C)CC3)c3ccccc3n2)cc1	68%
Cc1nc2c(-c3ccc(F)cc3)c(C)nn2c(C)c1CCC(=O)NCc1ccc(Cl)cc1	91%
CCc1nc(SCC(=O)O)c(C#N)cc1C	96%
COc1ccc(CNC(=O)c2ccc3nc(CCc4ccccc4)oc3c2)c(OC)c1	131%
COc1ccc(C2C=C(c3ccc(Cl)c(Cl)c3)Nc3ncnn32)cc1 (stereo unspecified)	26%
CCCNC(=O)Cn1nc(-c2ccc(OC)cc2)c2cnc3ccc(F)cc3c21	73%
COc1ccc(CNC(=O)c2cccn2-c2nnc(N3CCCC3)s2)c(OC)c1	81%
Cc1ccc(OCCCCn2c(CCNC(=O)C(C)(C)C)nc3ccccc32)cc1	76%
Cc1oc(-c2cccc(Cl)c2)nc1CN1CCCC(C(=O)NCc2ccc(Cl)cc2)C1 (stereo unspecified)	-1% (active)
CCC(C(=O)OC(C)C)n1cnc2sc3c(c2c1=O)CCC(C)C3 (stereo unspecified)	71%
Fc1ccc(-c2noc3ncnc(NCC4CCN(Cc5ccc(Cl)cc5)CC4)c23)cc1	81%
Cc1ccc(CNC(=O)c2ccc(Cn3c(SCc4ccc(F)cc4)nc4cccnc43)cc2)o1	84%
Cc1cccc(C(=O)Nc2ccc(N3CC=C(c4ccccc4C)CC3)c(C(=O)O)c2)c1	66%
COc1ccccc1OC(C)C(=O)N1CCC(c2nc3ccccc3s2)CC1 (stereo unspecified)	-2% (active)
COc1cc2c(cc1OC)C(COc1ccccc1OC)N(C(=O)c1ccccc1OC)CC2 (stereo unspecified)	73%
COc1ccc(CNC(=O)c2cccn2-c2nnc(N3CCCCC3)s2)c(OC)c1	-2% (active)
COCCCNC(=O)C1CCN(c2nn3cc(-c4ccc(F)cc4)nc3s2)CC1	88%

SMILES	survival
CCc1ccccc1NC(=O)CC1NCCNC1=O (stereo unspecified)	87%
CSc1ccc(CCNC(=O)c2ccc3c(c2)c(C)c(C)n3Cc2ccc(F)cc2)cc1	70%
COc1ccc(CC(=O)Nc2c(C(=O)N3CCN(c4ccccc4)CC3)oc3ccccc23)cc1OC	76%
CCOc1cc(CNCCSc2nnnn2C)ccc1OCc1ccc(Cl)cc1Cl	-5% (active)
CCOc1ccc(CNC(=O)c2cnc3sc(N(CC)CC)nn3c2=O)cc1	75%
CCc1ccc(C2C(C(=O)Nc3ccccc3)=C(C)Nc3c(C(=O)Nc4ccc(C)cc4)cnn32)cc1 (stereo unspecified)	-1% (active)
Cc1cccc(CNC(=O)C2CCC(CNS(=O)(=O)c3ccc4c(c3)CCCC(=O)N4)CC2)c1 (stereo unspecified)	65%
O=C1CC(c2ccccc2C(F)(F)F)c2c(c3ccccc3[nH]c2=O)O1 (stereo unspecified)	69%
Cc1cccc(Nc2sc(C(=O)c3ccc(Cl)cc3)c(N)c2C(N)=O)c1	45%
CCN1C(=O)c2ccccc2S(=O)c2ccc(C(=O)N3CCN(c4ccccc4)CC3)cc21 (stereo unspecified)	83%
CCOC(=O)C(C)Sc1nc(-c2ccccc2Cl)cc(-c2ccccc2)c1C#N (stereo unspecified)	79%
COc1ccc(CNc2nc(-c3ccc(OC)c(OC)c3)cc(C(F)(F)F)n2)cc1	27%
Cc1ccc(C(=O)Nc2ccc(-n3c(C)nc4ccccc4c3=O)cc2)cc1[N+](=O)[O-]	121%
COc1ccc(-n2cc(C(=O)N(C)c3cc(C)ccc3OC)c3ccccc3c2=O)cc1	114%
COc1ccccc1NC(=O)C1=C(C)Nc2c(C(=O)Nc3ccc(C)cc3)cnn2C1c1cccc(OC)c1OC (stereo unspecified)	14% (active)
CC1CCCCN1CCCNC(=O)c1cc(Sc2cccc(Cl)c2)nc2ccccc12 (stereo unspecified)	54%
CN(C)CCn1c2c(c(SCC(=O)Nc3ccc(F)cc3F)nc1=O)CCC2	83%
Cc1ccc(C(=O)CSc2nnc(-c3ccccc3)n2-c2ccccc2)cc1	79%
CCOC(=O)c1scc(-c2ccc(C)cc2)c1S(=O)(=O)Nc1cc(OC)ccc1OC	76%
COc1ccc2c(CNC3CCCCCC3)c(C(=O)O)n(Cc3ccccc3F)c2c1	89%
COCCn1c(CNC(=O)c2cccc(N(C)C)c2)nc2cccnc21	65%
O=S(=O)(Nc1ccccc1C(F)(F)F)c1ccc(N2CCCCS2(=O)=O)cc1	136%
COc1cccc(CNC(=O)Cn2c(SCC(=O)Nc3ccc(F)cc3)nc3ccccc32)c1	0% (active)
Cc1ccc(Nc2nc(N)nc(CSc3nc4ccccc4s3)n2)cc1	32%
Cc1cccn2c(=O)cc(COc3ccc(NC(=O)c4cccc(F)c4)cc3)nc12	-1% (active)

Reference: PubChem BioAssay AID463173 (ICCB-Longwood Screening Facility, Harvard Medical School, 2010)
